Experimental data taken from PubChem BioAssay AID651592 (Sanford-Burnham Center for Chemical Genomics, 2012).
Active and inactive are the calls of the source.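 How the source made its calls: active means NF-kB reporter IC50 at most 10 µM, IL-8 IC50 within fivefold of it with bacterial filtrate but not with TNF-alpha; inactive means the rest.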

Biological target: Interleukin-8 (Homo sapiens) (UniProt P10145)
Assay: inhibitors of NFkB activation in CF airway cells, SAR follow-up, KKLEB cells, panel, IL8 HTRF, NFkB-GFP (AID 651592);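 further: immortalized cystic fibrosis airway epithelial KKLEB cells with an NF-kB GFP reporter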
Settings: PAF/TNFa-induced NFkB-GFP / IL8 HTRF, mean of runs

Interleukin-8 (Homo sapiens), sequence (P10145 whole entry, looked up): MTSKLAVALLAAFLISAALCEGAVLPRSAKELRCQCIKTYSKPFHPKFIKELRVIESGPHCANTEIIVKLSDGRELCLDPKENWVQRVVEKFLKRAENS

## CCOc1ccc(NCc2cc3c(C(C)(C)C)nn(-c4ccccc4)c3[nH]c2=O)cc1
  outcome: active

## Cc1ccc(CNCc2cc3c(C(C)(C)C)nn(-c4ccccc4)c3[nH]c2=O)cc1
  outcome: active

## CCOc1ccc(NCc2cc3c(C(C)(C)C)nn(-c4ccc(Cl)cc4)c3[nH]c2=O)cc1
  outcome: active

## O=C(Nc1ccc(N2CCN(C(=O)c3ccccc3Cl)CC2)cc1)c1cccc(Br)c1
  outcome: active

## O=C(Nc1ccc(N2CCN(C(=O)c3ccc(F)cc3)CC2)cc1)c1cncc(Br)c1
  outcome: inactive

## O=C(Nc1ccc(N2CCN(C(=O)c3ccccc3)CC2)cc1)c1ccccc1
  outcome: active

## O=C(Nc1ccc(N2CCN(C(=O)c3ccc(F)cc3)CC2)cc1)c1cc(Br)cc(Br)c1
  outcome: active

## O=C(Nc1ccc(N2CCN(C(=O)c3ccc(F)cc3)CC2)cc1)c1ccncc1
  outcome: active

## O=C(Nc1ccc(N2CCN(C(=O)c3ccccc3)CC2)cc1)c1ccncc1
  outcome: active

## O=C(Nc1ccc(N2CCN(C(=O)c3ccccc3F)CC2)cc1)c1cccnc1
  outcome: active

## O=C(Nc1ccc(N2CCN(C(=O)c3ccc(F)cc3)CC2)cc1)c1cccc(Br)c1
  outcome: active

## O=C(Nc1ccc(N2CCN(C(=O)c3ccccc3Cl)CC2)cc1)c1cc(Br)cc(Br)c1
  outcome: active

## O=C(Nc1ccc(N2CCN(C(=O)c3ccccc3)CC2)cc1)c1cccc(Br)c1
  outcome: active

## Cc1ccc(NCc2cc3c(C(C)(C)C)nn(-c4ccccc4)c3[nH]c2=O)cc1
  outcome: active

## O=C(Nc1ccc(N2CCN(C(=O)c3ccccc3Cl)CC2)cc1)c1cncc(Br)c1
  outcome: inactive

## O=C(Nc1ccc(N2CCN(C(=O)c3ccccc3)CC2)cc1)c1cc(Br)cc(Br)c1
  outcome: active

## O=C(Nc1ccc(N2CCN(C(=O)c3ccccc3F)CC2)cc1)c1ccccc1
  outcome: active

## CCOc1ccc(NCc2cc3c(-c4ccc(OC)c(OC)c4)nn(-c4ccccc4)c3[nH]c2=O)cc1
  outcome: active
